These results are taken from PubChem BioAssay (NCATS).

Unmarked numbers belong to inactive results. Records with an inconclusive call do not appear. Activity calls are given as the source filed them. Unless noted, calls come from the whole dose curve; as a rule, active = well fitted curve in the direction sought with a large enough effect; inconclusive = small, poorly fitted or top-dose-only effect, or another doubt; inactive = no such curve, though single readings can be large; an effect the other way counts as inactive or inconclusive.

Experiment [1] in a line: AP1 Signaling Pathway (AID 357; active = well fitted curve in either direction with a large enough effect, not every such curve was filed as active; note: % is set by controls: 0 for no effect and ±100 for the full control effect). To be noted: ME-180 AP-1-bla reporter, EGF-induced, beta-lactamase ratio, 5 h; at 38 µM (top of the series). The procedure, abridged:
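ME-180 cells with beta-lactamase reporter under AP-1 response element, stimulated with EC50 EGF; compounds tested in titration series, 5 h at 37 °C. CCF4 substrate added 2.5 h at room temperature; 460/530 nm emission ratio gave %activity and AC50.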

Experiment [2] in a line: NFAT Signaling Pathway (AID 444; active = well fitted curve in either direction with a large enough effect, not every such curve was filed as active;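 note: carbachol stimulus at about its EC50 of 1 µM final; % is set by controls: 0 for no effect and ±100 for the full control effect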). To be noted: Jurkat NFAT-bla M1, carbachol, beta-lactamase ratio, 5 h; at 38 µM (top of the series). In short, it runs like this:
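Jurkat cells carrying an NFAT-driven β-lactamase reporter and co-transfected muscarinic M1 receptor were treated with compound plus carbachol (1 uM final, an EC50 level) for 5 h at 37 °C. CCF4 loading followed for 1 h at RT; 460/530 nm ratio gave %activity.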

Experiment [3] can be described thus: Stat Signaling Pathway (AID 446; active = well fitted curve in either direction with a large enough effect, not every such curve was filed as active;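 note: ME-180 cervical cancer cells given 40 pM IL-6 alongside compound; SIE-controlled beta-lactamase reporter measured as 460/530 nm FRET emission ratio; % is set by controls: 0 for no effect and ±100 for the full control effect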). Particulars: ME-180 SIE beta-lactamase reporter, IL-6 stimulated, 5 h; at 38 µM (top of the series). In short, it runs like this: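 ME-180 SIE-bla cells; overnight plating; cpd + IL-6 40 pM, 5 h, 37 C; LiveBLAzer 2.5 h RT; 460/530 nm emission ratio. Normalized to 300 pM IL-6 and 125 nM JAK inhibitor controls.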
In experiment [4] the target is Glucocorticoid receptor (Homo sapiens) (UniProt P04150). Briefly: GR-GFP Redistribution (AID 450;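 active = compounds whose dose series gives a full or clear partial fitted curve of increased nuclear translocation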; note: potency is the fitted concentration of half-maximal effect). Particulars: U2OS GR-GFP nuclear translocation, laser cytometry, 2 h.
The target is the same in experiment [5]. As to the kind of experiment: GR-EFC Redistribution (AID 451; calls by dose curve; note: potency is the fitted concentration of half-maximal effect). To be noted: CHO-K1 GR-EFC translocation, beta-gal luminescence, 2 h. In short, it runs like this:
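CHO-K1 cells stably expressing nuclear-localized β-gal enzyme acceptor and GR fused C-terminally to the enzyme donor fragment; ligand-driven nuclear translocation restores β-gal by complementation. Compounds titrated up to 46 uM final, 2 h at 37 °C; luminescence read.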

In experiment [6] the target is Mitogen-activated protein kinase 10 (Mus musculus) (UniProt Q61831). As to the kind of experiment: JNK3 AlphaScreen Assay (AID 530; active = well fitted curve in either direction with a large enough effect, not every such curve was filed as active;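 note: kinase came from lysate of stimulated human HepG2 cells; signal reports phosphorylation of biotinylated GST-cJun 1-79 at Ser73 with 10 µM ATP; % is set by controls: 0 for no effect and ±100 for the full control effect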). Particulars: JNK3 lysate, c-Jun phosphorylation; series mostly up to 57.1 µM. In short, it runs like this:
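Inhibitors reduce antibody binding to phosphorylated biotin-cJun, lowering AlphaScreen luminescence. Lysates from HepG2 cells pre-activated by IL-1beta plus TNF-alpha supplied JNK3; compounds were titrated.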

Experiment [7] concerns the target 3',5'-cyclic-AMP phosphodiesterase 4B (Homo sapiens) (UniProt Q07343). Briefly: qHTS Assay for Inhibitors of PDE-IV (AID 607; active = well fitted activation curve with a large enough effect in the main read-out, with a control signal flat, not every such curve was filed as active; note: % of control where 0% means no effect). Particulars: HEK293 ACTOne CNG channel cells, membrane potential fluorescence; series mostly up to 22.9 µM. The procedure, abridged:
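ACTOne HEK293 cells carry a modified cAMP-gated CNG channel and express endogenous PDE4; plated 1000 cells/well, compounds up to 22.9 uM final. Membrane-potential dye fluorescence (ex 535/em 590) was read; parental cells received 10 uM forskolin + 100 uM RO 20-1724.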

Experiment [8] addresses DNA dC->dU-editing enzyme APOBEC-3G (Homo sapiens) (UniProt Q9HC16). As to the kind of experiment: qHTS for inhibitors of Vif-A3G interactions: Validation (AID 588379). Note: 0% is about no effect. To be noted: Vif-A3G protein interaction assay; series mostly up to 46.1 µM. In short, it runs like this:
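HeLa cells stably expressing Vif and A3G-eYFP, 700 cells/well, incubated overnight at 37 deg C, then exposed to compound overnight at 37 deg C. Inhibition of Vif-mediated degradation read as increased yellow fluorescence (Ex 488/Em 500-530) by laser-scanning cytometry.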
On the technique in general: Quantitative high-throughput screening tests each substance at several concentrations.

Experiment [9] concerns the target Luciferin 4-monooxygenase (Photinus pyralis) (UniProt P08659). As to the kind of experiment: Biochemical firefly luciferase enzyme assay for NPC (AID 624030).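 Note: purified P. pyralis luciferase at 10 nM with luciferin and ATP substrate; 0% = DMSO and -100% = full luciferase inhibition by PTC124 control; nearly all actives have a fitted effect of over 70% in size.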 To be noted: purified P. pyralis luciferase, luminescence, 5 min; series mostly up to 58.6 µM. The procedure, abridged: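 Counter-screen for direct inhibition of the luciferase enzyme by approved-drug library compounds, run at 10 nM enzyme in 50 mM Tris acetate (final). Luminescence was read within 5 min of enzyme-buffer addition and normalized to PTC124 versus DMSO (0%).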

In experiment [10] the test system is Zika virus NS2B-NS3 protease. Briefly: Primary screen GU AMC qHTS for Zika virus inhibitors (AID 1347154).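 Note: 0% = no-inhibitor control and -100% = no-enzyme control; nearly all actives have a fitted effect of over 70% in size.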 Particulars: Zika NS2B-NS3 unlinked protease, AMC fluorogenic substrate; series mostly up to 54.1 µM. In short, it runs like this: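 Unlinked Zika NS2B hydrophilic domain/NS3 protease domain noncovalent complex (25 nM final) in 10 mM Tris-HCl pH 8.0, 0.01% Tween 20, with AMC peptide substrate. Fluorescence (ex 340, em 450 nm) change over 15 min, room temperature; percent inhibition fitted to 4-parameter Hill equation.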

A short description of experiment [11]: Primary qHTS for small molecule stabilizers of the endoplasmic reticulum resident proteome: Secreted ER Calcium Modulated Protein (SERCaMP) assay (AID 1508630). Note: % is set by controls: 0 for no effect and ±100 for the full control effect. To be noted: SH-SY5Y GLuc-SERCaMP (Gaussia luciferase released on ER calcium loss) secretion, thapsigargin, luminescence; series mostly up to 38.4 µM. The procedure, abridged:
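GLuc-SERCaMP-expressing SH-SY5Y cells, pretreated 16 h with compound, are challenged with thapsigargin to empty ER calcium stores; after 4 h, coelenterazine is added directly to the medium and luminescence is imaged.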

Experiment [12] concerns the target Cytochrome P450 3A4 (Homo sapiens) (UniProt P08684). Briefly: qHTS Assay for Inhibitors and Substrates of Cytochrome P450 3A4 (AID 884). Note: potency is the fitted concentration of half-maximal effect; nearly all actives have a fitted effect of over 50% in size. To be noted: recombinant CYP3A4, Luciferin-PPXE luminescence; series mostly up to 57.1 µM. In short, it runs like this:
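20 nM human CYP3A4 with 25 uM Luciferin-PPXE (at KM) in 200 mM KPO4, preincubated 10 min with compound; NADPH regeneration started a 60 min RT reaction. Luciferin detected by luminescence, normalized to 57 uM ketoconazole as full inhibition.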

For experiment [13] the target is unchanged. Briefly: qHTS Assay for Activators of Cytochrome P450 3A4 (AID 885). Note: nearly all actives have a fitted effect of over 65% in size. To be noted: recombinant CYP3A4, Luciferin-PPXE luminescence, 60 min; series mostly up to 57.1 µM. The procedure, abridged:
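20nM CYP3A4 + 25uM Luciferin-PPXE (=KM), 200mM KPO4; cpd 10 min RT; NADPH regen, 60 min RT; stop w/ detection buffer, 20 min; luminescence. Normalized to 57 uM ketoconazole.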

Experiment [14] has as its target Tyrosine-protein kinase Yes (Homo sapiens) (UniProt P07947). As to the kind of experiment: qHTS for small molecule inhibitors of Yes1 kinase: Primary Screen (AID 686947). Note: potency is the fitted concentration of half-maximal effect; nearly all actives have a fitted effect of over 60% in size. Particulars: Yes1 kinase biochemical qHTS inhibition; series mostly up to 76.9 µM. The procedure, abridged: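 Yes1 (4 nM) preincubated 20 min with compound, then 60 min room-temperature reaction with 0.1 mM ATP and 0.3 mg/mL poly(E4Y) in pH 7.5 Tris, 10 mM MgCl2. ADP measured by ADP-Glo luminescence, normalised to enzyme/no-enzyme controls.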

Experiment [15] is described as follows: qHTS for small molecule inhibitors of Yes1 kinase: Counter Assay (AID 686950).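 Note: no kinase present so only ADP-Glo detection of a fixed ADP amount is tested; luminescence from ADP-Glo reporting ADP in a fixed ATP and ADP mixture; 0% = DMSO wells with ATP plus ADP and -100% = ATP-only wells without ADP.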 To be noted: series mostly up to 76.9 µM. The procedure, abridged: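 Enzyme-free ADP-Glo interference check: compounds were preincubated 20 min in buffer, then an ATP/ADP mix (0.08 mM ATP, 0.02 mM ADP final) was added for 60 min at room temperature before two-step ADP-Glo luminescence detection.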

Experiment [16] concerns the target Glutathione peroxidase 1 (Homo sapiens) (UniProt P07203). Briefly: Primary qHTS Assay for Inhibitors of Recombinant Selenoprotein Glutathione Peroxidase 1 (GPX1) (AID 1845191). Note: nearly all actives have a fitted effect of over 65% in size. Particulars: recombinant GPX1, GR-coupled NADPH fluorescence, 15 min; series mostly up to 48.8 µM. In short, it runs like this: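 Recombinant GPX1 (10 nM final) was preincubated with compound for 30 min at room temperature, then reacted with 1 mM GSH, 0.5 mM CHP, 0.5 mM NADPH and 100 nM glutathione reductase; NADPH fluorescence (340/450 nm) was read at 0 and 15 min.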

Sequence of Glucocorticoid receptor (Homo sapiens) (P04150 whole entry, looked up): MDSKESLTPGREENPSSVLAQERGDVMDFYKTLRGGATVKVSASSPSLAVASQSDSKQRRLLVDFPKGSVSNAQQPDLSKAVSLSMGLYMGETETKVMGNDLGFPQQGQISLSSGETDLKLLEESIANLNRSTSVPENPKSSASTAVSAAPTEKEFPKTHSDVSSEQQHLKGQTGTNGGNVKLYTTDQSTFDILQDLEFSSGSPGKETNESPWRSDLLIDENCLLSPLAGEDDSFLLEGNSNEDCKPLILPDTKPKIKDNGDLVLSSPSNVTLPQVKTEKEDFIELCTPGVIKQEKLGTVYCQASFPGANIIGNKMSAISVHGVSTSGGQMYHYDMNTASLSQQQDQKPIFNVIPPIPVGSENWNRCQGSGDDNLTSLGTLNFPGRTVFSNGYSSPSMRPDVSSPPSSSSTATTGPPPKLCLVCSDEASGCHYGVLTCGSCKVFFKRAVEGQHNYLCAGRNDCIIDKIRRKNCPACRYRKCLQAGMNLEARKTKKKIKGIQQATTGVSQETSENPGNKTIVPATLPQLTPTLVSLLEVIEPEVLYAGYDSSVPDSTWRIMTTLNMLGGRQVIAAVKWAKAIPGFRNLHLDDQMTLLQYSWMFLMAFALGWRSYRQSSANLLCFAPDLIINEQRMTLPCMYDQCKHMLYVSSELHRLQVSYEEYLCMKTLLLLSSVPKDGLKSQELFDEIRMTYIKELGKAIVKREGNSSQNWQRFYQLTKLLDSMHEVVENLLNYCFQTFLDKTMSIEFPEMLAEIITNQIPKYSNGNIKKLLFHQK
Sequence of Cytochrome P450 3A4 (Homo sapiens) (P08684 whole entry, looked up): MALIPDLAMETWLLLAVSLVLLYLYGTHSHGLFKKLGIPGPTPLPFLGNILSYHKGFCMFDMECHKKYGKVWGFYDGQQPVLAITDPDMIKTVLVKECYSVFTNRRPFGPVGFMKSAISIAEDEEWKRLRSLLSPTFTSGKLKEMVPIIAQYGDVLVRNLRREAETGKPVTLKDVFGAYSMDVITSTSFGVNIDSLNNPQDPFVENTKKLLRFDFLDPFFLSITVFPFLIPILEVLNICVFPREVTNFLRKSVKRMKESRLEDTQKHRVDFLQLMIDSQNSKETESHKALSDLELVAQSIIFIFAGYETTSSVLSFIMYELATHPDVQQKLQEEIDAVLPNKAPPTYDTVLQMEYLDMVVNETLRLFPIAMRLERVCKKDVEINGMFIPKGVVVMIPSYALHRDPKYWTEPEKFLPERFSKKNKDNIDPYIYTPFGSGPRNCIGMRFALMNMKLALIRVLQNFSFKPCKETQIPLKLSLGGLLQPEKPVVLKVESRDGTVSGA
Sequence of Glutathione peroxidase 1 (Homo sapiens) (P07203 whole entry, looked up): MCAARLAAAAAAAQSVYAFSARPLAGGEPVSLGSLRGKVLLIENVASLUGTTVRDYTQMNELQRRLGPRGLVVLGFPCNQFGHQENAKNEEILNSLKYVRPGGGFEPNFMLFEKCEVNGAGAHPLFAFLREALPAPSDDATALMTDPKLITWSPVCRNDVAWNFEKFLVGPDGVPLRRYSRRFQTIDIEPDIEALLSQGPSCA
Sequence of Luciferin 4-monooxygenase (Photinus pyralis) (P08659 whole entry, looked up): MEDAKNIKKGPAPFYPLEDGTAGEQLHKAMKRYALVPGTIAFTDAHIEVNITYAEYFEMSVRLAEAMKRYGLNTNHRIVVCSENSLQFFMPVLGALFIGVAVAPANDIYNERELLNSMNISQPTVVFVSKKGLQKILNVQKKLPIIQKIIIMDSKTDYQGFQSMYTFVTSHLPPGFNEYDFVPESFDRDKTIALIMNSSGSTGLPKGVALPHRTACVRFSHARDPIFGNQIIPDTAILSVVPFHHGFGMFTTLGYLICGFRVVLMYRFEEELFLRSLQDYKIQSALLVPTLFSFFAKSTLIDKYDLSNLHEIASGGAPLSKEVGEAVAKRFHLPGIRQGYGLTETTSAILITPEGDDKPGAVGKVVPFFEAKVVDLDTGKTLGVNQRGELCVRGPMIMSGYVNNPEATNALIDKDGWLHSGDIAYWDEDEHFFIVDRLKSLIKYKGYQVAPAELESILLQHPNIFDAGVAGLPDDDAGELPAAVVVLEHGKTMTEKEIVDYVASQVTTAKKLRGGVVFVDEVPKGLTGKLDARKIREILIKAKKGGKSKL
Sequence of 3',5'-cyclic-AMP phosphodiesterase 4B (Homo sapiens) (Q07343 whole entry, looked up): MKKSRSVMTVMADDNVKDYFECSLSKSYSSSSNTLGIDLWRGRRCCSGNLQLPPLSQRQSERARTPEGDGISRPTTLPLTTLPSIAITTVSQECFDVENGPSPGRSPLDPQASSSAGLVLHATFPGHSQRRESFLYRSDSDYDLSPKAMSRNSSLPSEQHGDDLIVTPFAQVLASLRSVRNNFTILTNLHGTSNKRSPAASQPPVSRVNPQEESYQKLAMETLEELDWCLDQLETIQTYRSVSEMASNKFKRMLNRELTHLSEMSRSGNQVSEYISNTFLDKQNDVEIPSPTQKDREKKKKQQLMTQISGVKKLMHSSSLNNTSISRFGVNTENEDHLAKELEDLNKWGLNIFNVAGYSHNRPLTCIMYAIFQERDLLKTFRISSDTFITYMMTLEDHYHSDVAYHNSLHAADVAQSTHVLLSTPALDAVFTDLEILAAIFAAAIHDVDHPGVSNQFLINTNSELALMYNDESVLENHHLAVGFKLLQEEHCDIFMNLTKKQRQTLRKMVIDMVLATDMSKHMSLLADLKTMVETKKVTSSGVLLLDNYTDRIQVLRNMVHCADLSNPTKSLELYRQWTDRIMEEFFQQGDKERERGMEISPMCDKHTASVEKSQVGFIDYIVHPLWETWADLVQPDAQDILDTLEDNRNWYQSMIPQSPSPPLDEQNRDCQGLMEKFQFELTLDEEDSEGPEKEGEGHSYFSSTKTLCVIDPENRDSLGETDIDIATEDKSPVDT
Sequence of DNA dC->dU-editing enzyme APOBEC-3G (Homo sapiens) (Q9HC16 whole entry, looked up): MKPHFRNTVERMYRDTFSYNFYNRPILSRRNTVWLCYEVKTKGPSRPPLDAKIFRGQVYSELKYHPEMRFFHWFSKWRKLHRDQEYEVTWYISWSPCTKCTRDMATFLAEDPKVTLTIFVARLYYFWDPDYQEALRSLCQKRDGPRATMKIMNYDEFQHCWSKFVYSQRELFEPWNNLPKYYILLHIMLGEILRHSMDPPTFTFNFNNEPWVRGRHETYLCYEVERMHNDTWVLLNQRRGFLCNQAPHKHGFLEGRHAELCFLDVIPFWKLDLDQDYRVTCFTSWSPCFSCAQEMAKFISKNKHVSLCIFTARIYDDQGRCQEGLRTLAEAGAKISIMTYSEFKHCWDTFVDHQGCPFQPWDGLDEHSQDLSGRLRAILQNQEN
Sequence of Tyrosine-protein kinase Yes (Homo sapiens) (P07947 whole entry, looked up): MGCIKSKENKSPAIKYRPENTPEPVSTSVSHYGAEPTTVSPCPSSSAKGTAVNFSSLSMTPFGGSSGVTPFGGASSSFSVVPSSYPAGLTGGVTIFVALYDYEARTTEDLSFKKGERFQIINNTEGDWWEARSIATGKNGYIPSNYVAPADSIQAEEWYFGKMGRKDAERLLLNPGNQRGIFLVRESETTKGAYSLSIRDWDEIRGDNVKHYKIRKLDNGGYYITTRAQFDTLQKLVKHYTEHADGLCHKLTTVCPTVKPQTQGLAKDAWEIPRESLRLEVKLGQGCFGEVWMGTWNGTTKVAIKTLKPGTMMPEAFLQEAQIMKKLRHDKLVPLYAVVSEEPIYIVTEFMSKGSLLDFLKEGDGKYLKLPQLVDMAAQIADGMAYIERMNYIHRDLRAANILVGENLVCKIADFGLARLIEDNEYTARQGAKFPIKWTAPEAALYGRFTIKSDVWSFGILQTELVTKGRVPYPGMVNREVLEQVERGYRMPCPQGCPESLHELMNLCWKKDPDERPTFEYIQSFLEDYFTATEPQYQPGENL

`OCc1cc([C@@H](O)CNCCCCCCOCCCCc2ccccc2)ccc1O`: the activity change, negative = inhibition is 9.46% in [1] and -1.3% in [2]. Also, the activity, negative = inhibition in experiment [3] was -26.7%. Further, the Potency in [4] and in experiment [5] was greater than 46 µM each time. The Potency entry in experiment [6], in experiment [7], in [8], in experiment [9], in experiment [10] and in experiment [11] was “inactive” each time.

In the case of `Fc1ccc(-c2nc3n(c2-c2ccncc2)CCS3)cc1`, the Potency in experiment [12] was 15.8 µM (active); in [14], 519 nM (active). Besides, the Potency entry in experiment [13], in experiment [10], in experiment [11] and in [16] was “inactive” each time. For the same compound, the result in experiment [15] was inactive.

Consider `c1ccc(-c2n[nH]c3c2oc2ccccc23)cc1`, for which the Potency result in [10], in experiment [11] and in experiment [16] was “inactive” in each case.
